This is an account of results in PubChem BioAssay AID504332 (National Center for Advancing Translational Sciences (NCATS), 2011).

In all, about 350,000 compounds went through this assay and about 31,000 (8.9%) were called active. About 15% were inconclusive and are not listed. The sample holds actives, similar compounds and a random draw of the others, so the mix is not that of the screen. Values without a mark were called inactive. Calls come from the whole dose curve; as a rule, active = well fitted inhibition curve with a large enough effect; inconclusive = small, poorly fitted or top-dose-only effect; inactive = no such curve, though single readings can be large or run the other way.
% is set by controls: 0 for no effect and ±100 for the full control effect; potency is the fitted concentration of half-maximal effect.

Chain of Histone-lysine N-methyltransferase EHMT2 (Homo sapiens) (Q96KQ7 913-1193 limits assumed): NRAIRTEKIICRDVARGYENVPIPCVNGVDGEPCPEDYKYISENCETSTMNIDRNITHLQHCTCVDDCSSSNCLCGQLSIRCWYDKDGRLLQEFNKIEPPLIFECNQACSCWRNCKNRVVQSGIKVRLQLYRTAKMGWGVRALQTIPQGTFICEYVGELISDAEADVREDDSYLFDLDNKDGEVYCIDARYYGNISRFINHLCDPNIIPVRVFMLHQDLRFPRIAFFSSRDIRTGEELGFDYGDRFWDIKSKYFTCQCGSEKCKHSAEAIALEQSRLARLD

This assay concerns the target Histone-lysine N-methyltransferase EHMT2 (Homo sapiens) (UniProt Q96KQ7). Put plainly: qHTS Assay for Inhibitors of Histone Lysine Methyltransferase G9a. Note: nearly all actives have a fitted effect of over 75% in size. Particulars: G9a H3K9 monomethylation, AlphaScreen, 2 h; series mostly up to 59 µM; activity, negative = inhibition: at the top concentration. In outline: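 G9a (20 nM) preincubated 15 min RT with compounds, then 500 nM biotinylated H3K9 peptide and 20 uM SAM added; 2 h RT reaction. Monomethyl-H3K9 product detected by AlphaScreen with anti-H3K9me1 antibody, streptavidin donor and anti-rabbit IgG acceptor beads.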
Turning to `O=C1CC(c2ccccc2)=NN1c1ccc([N+](=O)[O-])cc1`, the Potency is 39.8 µM (active).
Turning to `O=C(CSc1nc2ccccc2[nH]1)N/N=C/C=C\c1ccccc1[N+](=O)[O-]`, the “activity, negative = inhibition” value is -16.6%.
Take `O=C(C1=C(O)C(=O)N(c2ncccn2)C1c1cccs1)c1ccco1` (stereo not drawn): the Potency is 10 µM (active).
In the case of `Cc1cccc(-n2cnc(C(=O)NNC(=S)Nc3ccccc3)c2)n1`, the Potency is 28.2 µM (active).
Take `COc1cc2ccccc2cc1C(=O)Nc1cccc(-c2nc3ccccc3o2)c1`: the “activity, negative = inhibition” value is -49.4%.
On the same count and under the same terms, in the case of `CCc1ccc(Sc2cc(C(=O)NCCCOC(C)C)c3ccccc3n2)cc1` it was 14.5%; in that of `CCC1CCCCN1S(=O)(=O)c1ccc(NC(=O)c2cc(=O)c3ccccc3o2)cc1` (stereo not drawn), 5.64%.
`O=C(Nc1cccc(-c2cccc(Cl)c2)c1)C1CCN(C2CCC2)CC1`: the “activity, negative = inhibition” value is -4.3% [at 0.0925 µM].
Still for that read-out and setting: to `Cc1cc(NC(=O)CSc2nc3cc(Cl)ccc3c(=O)n2Cc2ccco2)no1` belongs -23.2% [at 102 µM].
As for `CCOC(=O)c1ccc(NC(=O)CCS(=O)(=O)c2ccc3c(c2)oc(=O)n3C)cc1`, the “activity, negative = inhibition” value is -6.14%.
Still for that read-out and setting: to `O=C(Nc1n[nH]c(C(F)(F)F)n1)c1cccs1` belongs 0.152% [at 102 µM]; to `O=C(NCCC1=CCCCC1)c1ccc(-n2cncn2)cc1`, 3.99% [at 12.7 µM].
Take `CN1C(C(=O)NCC2CC2)CC2Cn3c(nc4ccccc43)C21` (stereo not drawn): the “activity, negative = inhibition” value is 2.03% [at 2.33 µM].
Turning to `COc1ccc(CNC(=O)c2cc3c(=O)[nH]c4ccc(C)cc4c3s2)c(OC)c1`, the “activity, negative = inhibition” value is 9.06%.
On the same count and under the same terms, to `COc1ccc(C2=NN(c3nc4ccccc4s3)C(=O)C2)cc1` belongs -37.4% [at 102 µM].
With `COc1ccc(S(=O)(=O)N2CCOCC2)cc1NC(=O)c1ccc(OCC(C)C)c(OC)c1`, the “activity, negative = inhibition” value is 22.9% [at 2.33 µM].
In the case of `OC(CNCCc1ccc(Cl)cc1Cl)COc1ccccc1` (stereo not drawn), the Potency was 25.1 µM (active).
`C=C(C)CNC(=S)N/N=C/c1ccccc1OCC(=O)O`: the Potency is 11.2 µM (active).
With `O=C(CSC(=S)N1CCOCC1)c1ccccc1`, the Potency was 7.08 µM (active).
For the compound `Oc1c(C(c2ccco2)N2CCC3(CC2)OCCO3)sc2ncnn12` (stereo not drawn), the Potency was 35.5 µM (active).
As to `Cc1ccnc(NC(=O)CCC(=O)N(CC(=O)NCCc2ccccc2)Cc2cccs2)c1`, the “activity, negative = inhibition” value was 7.27% [at 102 µM].
Same read-out and setting: to `Cc1c(NC(=O)c2cc(=O)c3ccccc3o2)c(=O)n(-c2ccccc2)n1C` belongs 2.29%.
As for `Cc1cc(NC(=O)CCN2CCN(Cc3ccccc3)CC2)ccc1Br`, the Potency is 44.7 µM (active).
For the compound `CCOc1ccc(C(NC(=O)c2cc(OC)c(OC)c(OC)c2)c2cc(Cl)c3cccnc3c2O)cc1` (stereo not drawn), the “activity, negative = inhibition” value was 32.7%.
In the case of `COc1ccccc1N1CCN(CC(=O)Nc2ccnn2C2CCCC2)CC1`, the activity, negative = inhibition is 10.3% [at 2.33 µM].
Still for that read-out and setting: to `O=C(CNC(=O)c1ccccc1Br)NNC(=O)c1cccs1` belongs 7.12% [at 102 µM]; to `CC(=O)Nc1cccc(-c2csc(Nc3cccc(C)n3)n2)c1`, -3.54% [at 0.0925 µM].
The same measure, in the same setting: in the case of `Cc1ccccc1CSCCNC(=O)C1CCN(S(=O)(=O)Cc2ccccc2)CC1` it was -6.76%.
Still for that read-out and setting: in the case of `COc1ccc(NC(=S)Nc2ccc(S(N)(=O)=O)cc2)c(C)c1` it was -45.2% [at 102 µM]; in that of `CC(=O)c1ccc(NC(=O)C(C)NCc2ccc(Cl)cc2)cc1` (stereo not drawn), 7.53% [at 102 µM].
`CC1CCCCC1NC(=O)CSc1nnc(-c2ccncc2)n1CCCN(C)C` (stereo not drawn): the Potency is 3.98 µM (active).
`COc1ccc(N2C(=O)CC(N3CCC(C(N)=O)CC3)C2=O)cc1` (stereo not drawn): the Potency is 14.1 µM (active).
Turning to `COc1ccc(C(CC(=O)N2CCN(c3ccccc3)CC2)c2c(O)cc(OC)cc2OC)cc1` (stereo not drawn), the “activity, negative = inhibition” value was -0.615% [at 12.7 µM].
Still for that read-out and setting: in the case of `CCOC(=O)CSC1=Nc2ccccc2C2=NC(CCC(=O)NCc3ccc(F)cc3)C(=O)N12` (stereo not drawn) it was 3.43%; in that of `COc1cccc(-c2nnc3n(CCc4ccccc4)c(=O)c4ccccc4n23)c1O`, -23.1%; in that of `Cc1ccc(OCC(=O)NC(C)c2ccccc2)cc1C` (stereo not drawn), 15.5% [at 102 µM].
`COc1cccc(-c2nc(S(=O)(=O)c3ccccc3)c(N3CCOCC3)o2)c1`: the “activity, negative = inhibition” value is -43% [at 12.7 µM].
With `CCC(NC(=O)c1cc(COc2ccc(F)c(F)c2)on1)c1ccncc1` (stereo not drawn), the “activity, negative = inhibition” value was 13.4% [at 12.7 µM].
Still for that read-out and setting: to `CCC1C(=O)c2ccccc2N(C)C1=O` (stereo not drawn) belongs 11.9%.
Still for that read-out and setting: in the case of `COc1ccccc1C(=O)NCCn1cc(SCc2ccccc2Cl)c2ccccc21` it was -3.42%; in that of `CCOc1cc(N2CCOCC2)c(OCC)cc1NC(=O)c1cc(C)nc2ccccc12`, -23.5% [at 102 µM].
On the same count and under the same terms, in the case of `COc1ccc(N2CCN(S(=O)(=O)c3ccc4c(c3)NC(=O)C(C)C(=O)N4)CC2)cc1` (stereo not drawn) it was -7.4% [at 102 µM].
`COc1cc2ccccc2cc1C(=O)Nc1ccc(N2CCOCC2)cc1`: the activity, negative = inhibition is -2.84% [at 102 µM].
Turning to `Cc1ccc(C)c2[nH]c(=O)c(CCNC(=O)c3cccs3)cc12`, the “activity, negative = inhibition” value was 2.66% [at 102 µM].
For `O=S(=O)(c1ccccc1)c1nc(-c2ccccc2F)oc1NCc1cccnc1`, the “activity, negative = inhibition” value is -3.34% [at 102 µM].
The same measure, in the same setting: to `COc1cccc(-n2c(SCC(=O)c3c[nH]c4ccccc34)nc3ccccc3c2=O)c1` belongs 11.3%; to `COc1cccc(NC(=O)CN(C)C(=O)c2cc(C3CC3)nn2-c2ccccc2)c1`, 1.72% [at 2.33 µM]; to `CCCn1c2ccccc2c2cnn(CC(=O)N(CC)c3cc(C)ccc3C)c(=O)c21`, -24%.
